Sampled rows, rich in hits. Any-hit rate of the full collection: about 1.1%.
BCR signal inh = qHTS Assay to Find Inhibitors of Chronic Active B-Cell Receptor Signaling. ABC-DLBCL IkBa-CBG/CBR reporter, luminescence ratio, 4 h. Potency, µM (doses to about 46.1 µM), for inactives: at the top dose activity change, negative = inhibition, hits mostly inhibitors. 340,000 tested, 0.05% active. AID 493014, 2011; active = well fitted inhibition curve with a large enough effect in the signal ratio, with a control signal flat, not every such curve was filed as active; inconclusive = small, poorly fitted or top-dose-only effect, or effect the other way, or a change in a side signal; the % refers to the signal ratio;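 also: plate controls were basal doxycycline-induced cells for no effect and cells given 10 µM MG132 for full effect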
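TMD8 human ABC-DLBCL cells with doxycycline-inducible IκBα–green luciferase fusion and unfused red luciferase, in 0.5% FBS medium; compounds up to 46 uM, 4 h at 37C. Green/red luminescence ratio, filter-overlap corrected, fitted to concentration-response curves.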
12-LOX inh = Primary qHTS assay for inhibitors of human arachidonate 12S-lipoxygenase (ALOX12): Round 2; Polyunsaturated fatty acid lipoxygenase ALOX12 (Homo sapiens), P18054; purified 12hLO, xylenol orange hydroperoxide absorbance; Potency, µM (series often up to 108 µM), for inactives: top-dose activity change, negative = inhibition, actives largely listed as inhibitors; 580,000 tested, 1.1% active; AID 1671190, 2021; also: % is scaled to controls: 0 for no effect and ±100 for the full control effect
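Purified human 12hLO at 150 nM in 25 mM Hepes, 0.01% Triton X-100, pH 7.0, preincubated 15 min at room temperature with compound. Reaction started with 40 uM arachidonic acid, 30 min at room temperature. Hydroperoxide measured by Fe-xylenol orange, 573/405 nm absorbance ratio.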
Glioma ERSR ind = qHTS for Inducers of the Endoplasmic Reticulum Stress Response (ERSR) in Human Glioma: qHTS; 420,000 tested, 0.02% active; AID 602332, 2012; Potency, µM, inactives show at the highest dose activation, most hits filed as activators; U87-MG GRP78 promoter luciferase reporter, 16 h; also: series mostly up to about 76 µM; % of control where 0% means no effect; nearly all actives have a fitted effect of over 35% in size
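Stably transfected U87-MG glioma cells carrying a GRP78-based luciferase sensor; 16 h compound incubation. Luminescence end-point read 10 min after Bright-Glo addition at room temperature.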
Apoferritin bind = qHTS Assay for Identification of Novel General Anesthetics | Ferritin light chain (Equus caballus), P02791 | apoferritin/1-aminoanthracene competitive binding, fluorescence | Potency, µM (doses to about 77.5 µM), without a hit: top-dose activity change, negative = displacement, actives largely listed as inhibitors | 350,000 tested, 0.074% active; also: % is scaled to controls: 0 for no effect and ±100 for the full control effect; nearly all actives have a fitted effect of over 20% in size
Target sequence (P02791 2-175 limits assumed): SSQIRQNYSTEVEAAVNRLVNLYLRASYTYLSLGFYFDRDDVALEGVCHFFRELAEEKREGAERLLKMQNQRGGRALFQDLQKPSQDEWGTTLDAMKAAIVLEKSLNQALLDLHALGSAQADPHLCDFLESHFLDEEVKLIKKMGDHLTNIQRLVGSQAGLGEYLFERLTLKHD
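Probe: 1-aminoanthracene (50% saturated, PBS). Protein: horse-spleen apoferritin, 10 uM. Incubation: 10 min, room temperature. Detection: 380 nm excitation, 535 nm emission. Analysis: normalized response, four-parameter Hill.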
* marks the source's active call; other numbers are inactive results; ? = inconclusive; . = not tested or not shown; ! = not confirmed by another sample. Unless noted, calls follow the shape of the dose curve; as a rule, active = well fitted curve in the direction sought with a large enough effect; inconclusive = small, poorly fitted or top-dose-only effect, or another doubt; inactive = no such curve, though single readings can be large; an effect the other way counts as inactive or inconclusive. Potency is read from the fitted curve at half-maximal effect.

SMILES	BCR signal inh	12-LOX inh	Glioma ERSR ind	Apoferritin bind
CCCCN(C)C(=O)C1CCN(Cc2cccc(OCc3ccccc3)c2)CC1	-14.3%	5.62µM*	-1.4%	5.4%
Cc1[nH]c2ccc(C(=O)N3CCN(c4ccccc4Cl)CC3)cc2c1C	-5.3%	-10.9%	-2.7%	-3.4%
Cc1nn(-c2cccc(Br)c2)c(C)c1[C@@H]1C=C[C@@H](NCc2cccc(C#N)c2)C1	.	7.2%	.	.
COc1ccc2nc(NC(=S)N(C)C)sc2c1	?	7.94µM*	-9.2%	-8.7%
COc1cccc(CNC(=O)c2ncoc2-c2cccc(C)c2)c1OC	.	8.7%	.	.
Nn1c(=S)[nH]nc(Cc2ccc(O)cc2)c1=O	-1.4%	?	-3.6%	-9.5%
COc1cccc(-n2cc(-c3ccc(F)cc3)[nH]c2=S)c1	7.4%	22.4µM*	9.3%	2.9%
N#C/C(=C/c1ccc(F)cc1)S(=O)(=O)c1ccccc1	?	0.0%	-0.6%	5.4%
Cc1sc(N2CCCC2)nc1-c1ccc(NS(C)(=O)=O)cc1	.	35.5µM*	.	.
CC1CCN(c2ccc(NC(=O)c3cccnc3Cl)cc2)CC1	9.1%	-17.6%	2.4%	-13.7%
Oc1ccc(-c2csc(Nc3cccc4ccccc34)n2)cc1O	?	12.6µM*	12.2%	-11.0%
O=C(N/N=C/c1cccc(O)c1)C1CC1	.	-22.5%	.	.
Brc1cccc(/C=N/Nc2ccc3ccccc3c2)c1	.	5.62µM*	.	.
Cc1cc(C)c(OCC(=O)Nc2nonc2-c2ccccc2)c(C)c1	.	6.5%	.	.
Cc1cccc(OC[C@H]2C[C@@H](NCc3cccc4c3OCO4)[C@H](O)[C@@H]2O)n1	.	20µM*	.	.
CCOc1cc(C2C(C(=O)c3ccc(C)o3)=C(O)C(=O)N2CCc2ccccc2)ccc1O (configuration not stated)	6.7%	8.91µM*	-2.8%	?
CCN(CC(=O)NC(N)=O)Cc1ccccc1C	.	-2.7%	.	.
O=[N+]([O-])c1ccc(C(=S)N2CCN(c3ccc(F)cc3)CC2)cc1	3.6%	50.1µM*	-3.7%	-14.5%
CCOC(=O)Nc1ccc(C(=O)OC)cc1	.	-9.1%	.	.
CCCN1CCC(N2CCN(c3ccc([N+](=O)[O-])cc3)CC2)CC1	1.8%	0.891µM*	0.2%	-14.2%
O=C(CSc1nnc(-c2ccccc2)n1-n1cccc1)Nc1ccc2c(c1)OCO2	.	-1.1%	.	.
Oc1ccccc1C=NNC(=S)NC1CC2C=CC1C2 (configuration not stated)	.	44.7µM*	7.2%	.
CCCCN(C)c1nc(-c2ccco2)c2c(c1C#N)CC(C)(C)OC2	?	39.8µM*	-12.6%	?
Cc1ccc(S(=O)(=O)N2CCN(Cn3ncc4ccccc4c3=O)CC2)cc1	.	1.6%	.	.
CCCNc1nc2ccccc2nc1C(=O)Nc1ccc(Cl)cc1	.	-10.6%	.	.
SMILES	BCR signal inh	12-LOX inh	Glioma ERSR ind	Apoferritin bind
CN(Nc1cccc(Cl)c1)c1cccc(Cl)c1	.	31.6µM*	-4.4%	.
COC(CNc1nc(-c2ccccn2)nc2c1c(C)nn2C)c1cccs1 (configuration not stated)	.	23.5%	.	.
CCC(CO)[n+]1c(C)cc(/C=C2\Sc3ccccc3N2Cc2ccccc2)cc1C (configuration not stated)	?	50.1µM*	3.0%	?
O=c1c(-c2ccccc2)nnc2sc(-c3ccc(Cl)cc3)nn12	.	-16.6%	.	.
CCOc1ccc2c(c1)cc(C(=O)NCc1ccco1)n2C	.	17.8µM*	.	.
Fc1ccc(/C=N\Nc2cccc(F)c2)cc1	-5.5%	14.0%	-4.0%	-14.7%
CCc1noc(-c2ccn3c(CNC(=O)c4ccccc4Cl)nnc3c2)n1	.	12.8%	.	.
CCOc1ccc(NC(=O)Cn2c(Nc3cc(C)cc(C)c3)nc(C)cc2=O)cc1	.	35.5µM*	.	.
CC(C)CCNC(=O)Nc1ccc2c(c1)N(C)C(=O)CS2	.	-7.2%	2.1%	?
O=C(c1cccs1)N1CCC(N2C(=O)C(O)C23CCCCC3)CC1 (configuration not stated)	.	51.1%	.	.
